Inconclusive results are not listed. Active and inactive are the calls of the source. The call rests on the fitted dose curve; in most records, active means well fitted curve in the direction sought with a large enough effect; inconclusive means small, poorly fitted or top-dose-only effect, or another doubt; inactive means no such curve, though single readings can be large; an effect the other way counts as inactive or inconclusive.

One assay has as its target Furin (Homo sapiens) (UniProt P09958). In words: Furin counterscreen qHTS for Zika virus inhibitors (AID 1347149). Further: nearly all actives have a fitted effect of over 70% in size. Further: potency means the concentration at half of the fitted maximal effect. The method in brief:
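Fluorogenic cleavage of BOC-RVRR-AMC (2 microM final, Km ~15 µM) was monitored (ex 340, em 450 nm) at 37C after 15 min RT preincubation of 5 nM furin with compounds in HEPES pH 7.0 buffer with CaCl2 and Triton X-100. Percent inhibition was fitted to a 4-parameter Hill curve.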
(Counterscreens check selectivity or assay interference.)

Assay [1] is described as follows: Confirmatory screen GU Rhodamine qHTS for Zika virus inhibitors qHTS (AID 1347157). Further: nearly all actives have a fitted effect of over 70% in size. Further: potency means the concentration at half of the fitted maximal effect. The method in brief: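 Compounds, tested up to 114 microM, were incubated for 15 minutes with 25 nM unlinked NS2B-NS3 protease at pH 8.0. Cleavage of 1.5 microM Rhodamine110 substrate was then followed by fluorescence for 15 minutes.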
On the technique in general: Quantitative high-throughput screening tests each substance at several concentrations.

Assay [2] can be described thus: ZIKV-mCherry secondary qHTS for Zika virus inhibitors (AID 1347158). Further: top concentration of the series differs between compounds. The method in brief: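 Vero cells (5,000/well) were given compound, then infected with ZIKV-mCherry at MOI 1 for 48–72 h at 37 °C. After PFA fixation and Hoechst staining, imaging gave percent mCherry-positive cells. The positivity threshold was RFU above 450, 3 SD over negative controls.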
The subject of assay [3] is Zika virus NS2B-NS3 protease (linked construct). The assay can be described thus: 384 well plate NINDS Rhodamine confirmatory qHTS for Zika virus inhibitors (AID 1347164).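 Further: fluorescence from protease cleavage of Ac-LKRR-rhodamine 110 substrate; potency means the concentration at half of the fitted maximal effect; nearly all actives have a fitted effect of over 65% in size.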 The method in brief:
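Enzyme (final 5/30/60 nM) + cpd (DMSO), ~15 min; add Ac-LKRR-Rd 10 microM final; 25 min RT, dark; FI ex 485/em 538; normalized to no-enzyme, no-inhibitor ctrls; aprotinin intraplate ctrl.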

Assay [4] can be described thus: Tertiary RLuc qRT-PCR qHTS assay for Zika virus inhibitors (AID 1347169). Further: top concentration of the series differs between compounds; nearly all actives have a fitted effect of over 55% in size. The method in brief:
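Vero, 1,000 cells/well, o/n 37 C; cpd pinned in DMSO; ZIKV-RLuc Cambodian, MOI 1-2, 48-72 h 37 C; live-cell RLuc substrate, lum read at 1-1.5 h.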
For orientation: Quantitative PCR measures a nucleic acid by following its amplification.

Assay [5] in a line: Confirmatory screen NINDS Rhodamine qHTS for Zika virus inhibitors (AID 1347161). Further: nearly all actives have a fitted effect of over 60% in size. Further: potency means the concentration at half of the fitted maximal effect. The method in brief:
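qHTS dose-response: 25 nM linked protease, pH 8.0 Tris/Tween buffer, cpd titration, 15 min RT preinc, 1.5 microM Rhod110 peptide, 15 min reaction (~15% conversion), Ex480/Em540; 4-parameter Hill fit.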

Assay [6] concerns Zika virus NS2B-NS3 protease (linked). In words: 384 well plate NINDS AMC confirmatory qHTS for Zika virus inhibitors (AID 1347163).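 Further: linked protease at 5 30 or 60 nM final depending on run; fluorescence of AMC released from Ac-VKTGKR-AMC peptide cleaved by the protease; top concentration of the series differs between compounds; nearly all actives have a fitted effect of over 50% in size.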 The method in brief:
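Linked NS2B-NS3 protease (final 5 nM, 30 nM or 60 nM) was preincubated with compounds (final up to 1 mM) for ~15 minutes. Ac-VKTGKR-AMC substrate (final 30 microM) then reacted for 25 minutes at room temperature in the dark. Fluorescence (ex 355/em 460 nm) was normalized to no-enzyme and no-inhibitor controls.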

The target in assay [7] is Calcium and integrin-binding protein 1 (Homo sapiens) (UniProt Q99828). The assay can be described thus: Primary qHTS for Identification of Calcium Integrin Binding Protein 1 (CIB1) Competitor (AID 1508620). Further: top concentration of the series differs between compounds. The method in brief: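 Fluorescence polarization competition: GST-tagged CIB1 (1 uM final) preincubated with compound 15 min at room temperature, then FITC-labelled alphaIIb peptide (100 nM final) added. After 15 min at room temperature, polarization read at Ex 480/Em 540.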
Sequence of Calcium and integrin-binding protein 1 (Homo sapiens) (Q99828 whole entry, looked up): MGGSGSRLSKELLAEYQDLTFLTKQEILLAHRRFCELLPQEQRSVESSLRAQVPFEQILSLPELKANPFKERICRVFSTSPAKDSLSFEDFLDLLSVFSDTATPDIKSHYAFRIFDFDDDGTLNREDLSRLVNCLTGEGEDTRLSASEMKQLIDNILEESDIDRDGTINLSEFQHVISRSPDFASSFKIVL

Assay [8] is described as follows: Confirmation and Secondary Assay for Modulators of Hemoglobin Beta Chain Splicing at IVS2 654 locus (AID 910).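 Further: HeLa cells stably carrying EGFP split by mutant beta-globin IVS2-654 intron.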 The method in brief: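 HeLa cells stably expressing EGFP interrupted by β-globin IVS2-654 intron, seeded overnight in Opti-MEM/2% FCS, then treated 2 days at 37 °C. Restored splicing read as total peak GFP intensity per well by laser scanning cytometry (488 nm excitation, 500–520 nm emission); 500 nM antisense PNA as control.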

Assay [9] can be described thus: Confirmation and Secondary Assay for Modulators of Hemoglobin Beta Chain Splicing at IVS2 705 locus (AID 930).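 Further: HeLa cells stably expressing the EGFP-705 splicing reporter; GFP fluorescence per well restored by corrected splicing of the IVS2-705 intron in EGFP; series mostly up to about 46 µM.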 The method in brief:
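Read-out: total peak GFP fluorescence per well (488 nm excitation, 500-520 nm emission) by laser-scanning cytometry. Cells: HeLa EGFP-705 splicing reporter, 2 days compound exposure in Optimem/2% FCS.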

Assay [10] deals with Glutathione peroxidase 1 (Homo sapiens) (UniProt P07203). In words: Primary qHTS Assay for Inhibitors of Recombinant Selenoprotein Glutathione Peroxidase 1 (GPX1) (AID 1845191). Further: nearly all actives have a fitted effect of over 65% in size. The method in brief:
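GR-coupled assay: compounds preincubated 30 min at room temperature with GPX1, then reaction started with CHP; final 10 nM GPX1, 1 mM GSH, 0.5 mM CHP, 0.5 mM NADPH, 100 nM GR, 0.01% BSA, pH 7.5 Tris buffer. NADPH fluorescence (340/450 nm) read at 0 and 15 min.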

Sequence of Furin (Homo sapiens) (P09958 whole entry, looked up): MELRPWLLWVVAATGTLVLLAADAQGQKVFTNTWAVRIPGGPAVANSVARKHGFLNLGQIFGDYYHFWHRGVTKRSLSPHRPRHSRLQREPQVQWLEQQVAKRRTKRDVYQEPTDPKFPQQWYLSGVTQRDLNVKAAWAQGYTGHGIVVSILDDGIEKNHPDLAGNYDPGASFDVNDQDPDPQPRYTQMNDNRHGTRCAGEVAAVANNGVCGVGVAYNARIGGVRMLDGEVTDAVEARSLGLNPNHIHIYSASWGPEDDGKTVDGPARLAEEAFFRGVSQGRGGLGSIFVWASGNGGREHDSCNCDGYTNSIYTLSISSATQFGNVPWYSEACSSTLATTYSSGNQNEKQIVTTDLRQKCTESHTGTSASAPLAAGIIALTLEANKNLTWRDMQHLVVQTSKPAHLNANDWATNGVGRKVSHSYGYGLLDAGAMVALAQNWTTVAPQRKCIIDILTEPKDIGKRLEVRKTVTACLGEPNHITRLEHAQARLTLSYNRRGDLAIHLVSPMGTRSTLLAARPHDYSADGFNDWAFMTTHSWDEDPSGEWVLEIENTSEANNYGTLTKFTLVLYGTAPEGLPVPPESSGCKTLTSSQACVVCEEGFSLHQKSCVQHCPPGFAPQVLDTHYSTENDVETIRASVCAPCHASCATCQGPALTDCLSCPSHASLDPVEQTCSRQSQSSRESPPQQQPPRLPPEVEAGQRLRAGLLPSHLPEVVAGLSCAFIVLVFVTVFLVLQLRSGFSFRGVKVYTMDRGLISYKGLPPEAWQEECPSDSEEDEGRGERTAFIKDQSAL
Sequence of Glutathione peroxidase 1 (Homo sapiens) (P07203 whole entry, looked up): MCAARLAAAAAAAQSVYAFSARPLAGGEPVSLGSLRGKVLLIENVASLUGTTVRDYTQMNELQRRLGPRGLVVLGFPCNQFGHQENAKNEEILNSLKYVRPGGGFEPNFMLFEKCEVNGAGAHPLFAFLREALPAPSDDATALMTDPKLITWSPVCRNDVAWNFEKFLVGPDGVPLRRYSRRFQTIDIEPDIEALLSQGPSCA

Take `O=C(Nc1cccc(C(=O)OCc2cc(=O)n3nc(C4CC4)sc3n2)c1)c1cccc(F)c1`: the Potency is 41.8 µM (active) in the assay with Furin (Homo sapiens), 50.1 µM (active) in [1] and 17.8 µM (active) in [3]. The Potency entry in [2] and in assay [4] was “inactive” throughout.

`Cc1ccc(-c2nnc(Nc3ccc(O)cc3)c3ccccc23)cc1S(=O)(=O)NCc1nc2ccccc2[nH]1`: the Potency result (with Furin (Homo sapiens); in assay [1]; in assay [5]) was “inactive” in each case.

For the compound `O=c1oc2cc(O)ccc2cc1-c1nc(-c2ccc(Cl)c(Cl)c2)cs1`, the Potency result (with Furin (Homo sapiens); in assay [2]; in [6]; in assay [4]) was “inactive” throughout. In assay [1], the Potency is 11.2 µM (active).

`CC(C)(C)c1ccc(S(=O)(=O)Nc2ccc(O)c(Sc3nc4ccccc4s3)c2)cc1`: the Potency result in the assay with Furin (Homo sapiens) is “inactive”. The Potency was 35.5 µM (active) in assay [1], 28.2 µM (active) in [5] and 100 µM (active) in [3].

For `CCc1ccc(S(=O)(=O)Nc2cc3c(C(=O)OCc4ccccc4)c(C)oc3c3ccccc23)cc1`, the Potency entry (with Furin (Homo sapiens); in [1]; in assay [5]) was “inactive” in each case.

Regarding `O=C(OCC#CCSc1nnc(-c2cccc3ccccc23)o1)c1sc2ccccc2c1Cl`, in the assay with Furin (Homo sapiens), the Potency was 46.9 µM (active). The Potency entry in assay [1], in [5] and in assay [4] was “inactive” throughout. The result in assay [7] was inactive.

Regarding `O=C(OCC#CCSc1nnc(-c2cccc3ccccc23)o1)c1sc(Cl)c(Cl)c1Cl`, in the assay with Furin (Homo sapiens), the Potency was 14.8 µM (active). The Potency result in assay [1], in assay [5] and in assay [4] was “inactive” throughout. In assay [7], the result was inactive.

Turning to `CCOC(=O)c1c(-c2ccc(C)cc2)csc1NC(=O)c1cc(-c2ccc(Cl)cc2)on1`, the Potency result (with Furin (Homo sapiens); in assay [1]; in assay [5]; in [4]) was “inactive” in each case.

For `NC(Cc1cc(I)c(Oc2cc(I)c(O)c(I)c2)c(I)c1)C(=O)O` (centres undefined), the result in assay [8] and in [9] was inactive. For the same compound, the Potency entry (with Furin (Homo sapiens); in assay [4]; in assay [10]) was “inactive” each time. Further, the results for the Potency in [1] and in [5] were 31.6 µM (active) and 22.4 µM (active), respectively.

For `O=C(CNC(=O)c1ccccc1)OC(C(=O)Nc1cc(C(F)(F)F)ccc1Cl)c1ccccc1` (centres undefined), the Potency result (with Furin (Homo sapiens); in assay [1]; in [5]; in [4]) was “inactive” throughout.

As to `O=C(OCC#CCSc1nnc(-c2cccc3ccccc23)o1)c1ccc(F)cc1F`, the Potency with Furin (Homo sapiens) is 46.9 µM (active). Also, the Potency entry in assay [1], in assay [5] and in [4] was “inactive” throughout. For the same compound, the result in assay [7] was inactive.

Regarding `O=C(OCC#CCSc1nnc(-c2ccccc2F)o1)c1ccc(F)cc1`, the Potency result (with Furin (Homo sapiens); in assay [1]; in [5]; in assay [4]) was “inactive” throughout. Further, the result in assay [7] was inactive.

In the case of `O=C(OCC#CCSc1nnc(-c2cc3ccccc3cc2O)o1)c1ccc(F)cc1`, the Potency in the assay with Furin (Homo sapiens) was 83.5 µM (active). For the same compound, the Potency result in [1] and in [5] was “inactive” in each case. Also, in [7], the outcome was inactive.

The values are drawn from PubChem BioAssay (NCATS).
